Among the data in PubChem BioAssay (NCI) are growth values, retold here.

The panel holds about 83,000 compounds, 20% with a hit somewhere; the sample as a whole holds those more often.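 Negative percent growth values reflect cell death: -40 means 40% of the cells present at the start died, and -100 means all died.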 Unmarked numbers belong to inactive results. Calls of active or inactive are those of the source. How the source made its calls: active means growth percent below 10; inactive means the rest.

Holding throughout (assay): NCI-60 one-dose screen, 48 h (100 = growth as untreated, 0 = no growth, -100 = all killed)
For assay [1], the system named is NCI-H23 lung. To be noted: 10 µM unless noted.
For assay [2], the system named is NCI-H226 lung. To be noted: 10 µM unless noted.
The test system of assay [3] is NCI-H322M lung. To be noted: 10 µM unless noted.
The test system of assay [4] is NCI-H460 lung. To be noted: 10 µM unless noted.
Assay [5] has as its system HOP-92 NSCLC. To be noted: 10 µM.
The test system of assay [6] is NCI-H522 lung. To be noted: 10 µM.
Assay [7] deals with A549/ATCC NSCLC. To be noted: 10 µM unless noted.
For assay [8], the system named is 786-0 renal. To be noted: 10 µM unless noted.
Assay [9] concerns COLO 205 colon. To be noted: 10 µM unless noted.

In the case of `COc1ccc(C2=C/C(=C\c3ccc(Cl)cc3)C(=O)NN2C(=S)NN)cc1`, the growth in [1] is 92.5%; in [2] it was 87.6%; in [3] it was 102%; in assay [4], 102%; in [5], 74%; in [6], 83.9%. Further, the growth in assay [7] is 101%; in assay [8], 104%; in assay [9], 114%.
Turning to `COc1ccc(/C=C(/C(=O)N2CCCCC2)c2cc(OC)c(OC)c(OC)c2)cc1`, the growth in [1] is 36.3%; in [2], 94.8%; in assay [3], 45.2%; in [4], 11.6%; in assay [5] it was 45.5%; in [6] it was -24.2% (active). Besides, the growth was 34.9% in assay [7], 23.5% in [8] and -14.6% (active) in assay [9].
Regarding `Cc1nc(NC(=S)Nc2ccc(F)cc2)sc1C(=O)NNC(=S)Nc1ccc(F)cc1`, the growth in assay [1] is 38%; in assay [2] it was 60.7%; in assay [3] it was 86.8%; in assay [4] it was 70.2%; in assay [5], 19.7%; in assay [6], 33.9%. For the same compound, the growth in assay [7] is 66.2%; in assay [8] it was 18.9%; in [9], 85.9%.
As for `CCCC(=O)NNc1[nH]c(-c2ccc(OC)cc2)cc1C(=O)OCC`, the growth was 95.4% in assay [1]; 104% in assay [2]; 35.2% in [3]; 120% in assay [4]; 72.9% in assay [5]; 91.1% in [6]. For the same compound, the growth in [7] is 110%; in assay [8] it was 96.6%; in [9] it was 1.42% (active).
As for `CC(=N\N=C(N)N)/C(=N/N=C(N)N)c1ccccc1`, the growth in assay [1] is 43.1%; in assay [2], 91.4%; in [3], 76.4%; in assay [4], 93.3%; in [5], 95.2%; in [6], 94.4%. Moreover, the growth was 86.2% in [7], 101% in [8] and 6.49% (active) in assay [9].
Regarding `Cc1nn(-c2ccccc2)c(N)c1N=C1NC(=O)/C(=C/c2ccc(Cl)cc2)S1`, the growth in [1] is 78.2%; in [2] it was 83.5%; in [3], 81.8%; in [4] it was 92.6%; in assay [5], 79.9%; in assay [6], 87.1%. The growth in assay [7] is 80.6%; in assay [8], 94.7%; in assay [9] it was 88.4%.
For the compound `CCOC(=O)NC1=NCC(C)(C)S1`, the growth in assay [1] is 102%; in [2], 97.2%; in [3] it was 101%; in [4], 101%; in assay [5], 111%; in assay [6] it was 87.3%. The growth in assay [7] is 100%; in assay [8], 104%; in assay [9] it was 117%.
Regarding `c1cc(C2CCCCC2)ccc1OCCCCCCN1CCNCC1`, the growth in assay [1] is 42.3%; in assay [2] it was 81.9%; in [3], 82%; in [4], -7.36% (active); in assay [5], 6.55% (active); in assay [6], 77.7%. Moreover, the figures for the growth in [7], in assay [8] and in [9] were 36.5%, 58.3% and -52.2% (active), respectively.
For `Cc1c(Cc2ccccc2)c(=O)oc2c(C)c(OCC(=O)n3nc(C#N)cc3N)ccc12`, the growth in [1] is 96.5%; in assay [2], 96.2%; in assay [3] it was 93.6%; in [4], 106%; in assay [5], 89.1%; in assay [6], 79.4%. Further, the growth in assay [7] was 106%; in assay [8], 97%; in [9], 107%.
As to `C=CCN(C)C`, the growth was 102% in assay [1]; 97.3% in assay [2]; 114% in assay [3]; 108% in assay [4]; 110% in assay [5]; 93.7% in [6]. Moreover, the growth was 100% in assay [7], 106% in assay [8] and 121% in assay [9].
In the case of `N=C(N)N=Nc1ccc(NN=C(N)N)cc1`, the growth in [1] is 104%; in assay [2] it was 81.5%; in assay [3], 126%; in assay [4], 85.8%; in assay [5], 96%; in assay [6] it was 88.1%. In addition, the growth in [7] was 8.54% (active); in [8], 98.9%; in [9], 64.1%.
In the case of `c1ccc(C(=NNc2nc3ccccc3o2)c2ccccn2)nc1`, the growth in [1] is 10.8%; in [2], -2.97% (active); in assay [3], 13.3%; in assay [4] it was 3.05% (active); in assay [5] it was 34.4%; in assay [6] it was 20.9%. Moreover, the growth is 6.29% (active) in assay [7], 6.88% (active) in [8] and 18% in [9].
Consider `COC1=CC(c2ccc[nH]2)=N/C1=C\c1[nH]c(C)c(C(=O)CCCCC(=O)NC(C)(C)C)c1C`, for which the growth is 40.6% in [1]; 37.3% in [2]; 45.7% in assay [3]; 5.36% (active) in assay [4]; 3% (active) in [5]; -28.1% (active) in assay [6]. In addition, the growth in [7] is 11.4%; in [9], 44.4%.
With `C[C@@H](c1ccc2c(c1)[nH]c1ccc(Cl)cc12)c1nc2ccccc2[nH]1`, the growth was 91.2% in [1]; 95.3% in assay [2]; 87.3% in [3]; 101% in [4]; 120% in assay [5]; 78.7% in [6]. Moreover, the growth is 104% in assay [7], 103% in assay [8] and 123% in [9].
